# Data from PubChem BioAssay (Tox21).
# Results filed as inconclusive are left out. Where a call stands in place of a potency, no number is given. More than one record can exist for a structure, and the calls need not agree. Calls of active or inactive are those of the source. Unless noted, calls come from the whole dose curve; as a rule, active = well fitted curve in the direction sought with a large enough effect in the repeat runs; inconclusive = weak or mixed curves; inactive = no such curve, though single readings can be large; an effect the other way counts as inactive or inconclusive.
# Assays:
# [1] = qHTS assay to identify small molecule antagonists of the vitamin D receptor (VDR) signaling pathway - cell viability counter screen (AID 743225); note: nearly all actives have a fitted effect of over 50% in size; note: potency is the fitted concentration of half-maximal effect
# Procedure, shortened: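 In this counter screen, VDR-bla HEK 293T cells receive test compound plus 3 nM final calcitriol for 16 h at 37C. Room-temperature steps of 2 h with the beta-lactamase substrate, then 30 min with CellTiter-Glo, precede the luminescence read.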
# [2] = qHTS assay to identify small molecule agonists of the NFkB signaling pathway - cell viability counter screen (AID 1159515; calls by dose curve; note: nearly all actives have a fitted effect of over 55% in size; note: potency is the fitted concentration of half-maximal effect)
# Procedure, shortened: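 Counter screen run alongside the NFkB-bla agonist assay: ME-180 reporter cells exposed to compounds for 5 hr, then lysed with CellTiter-Glo in the same wells. Luminescence, read after 30 min, reflects viable cells.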
# [3] = qHTS assay to identify small molecule antagonists of the retinoid-related orphan receptor gamma (ROR-gamma) signaling pathway - cell viability counter screen (AID 1159520); note: nearly all actives have a fitted effect of over 50% in size; note: potency is the fitted concentration of half-maximal effect
# Procedure, shortened: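 Tet-on ROR gamma CHO cells were given compounds for 2 hr, then doxycycline hyclate at 1 uM final, and incubated 16 hr at 37 C. Viability was measured as ATP content by CellTiter-Glo luminescence.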
# [4] = biological target: Nuclear receptor ROR-gamma (Homo sapiens) (UniProt P51449); test: qHTS assay to identify small molecule antagonists of the retinoid-related orphan receptor gamma (ROR-gamma) signaling pathway (AID 1159521; note: nearly all actives have a fitted effect of over 50% in size; note: potency is the fitted concentration of half-maximal effect)
# Procedure, shortened: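 Screening format: cell-based luciferase reporter in CHO cells with doxycycline-inducible RORγ. Compound pre-exposure lasts 2 h, doxycycline is 1 uM final, induction runs 16 h at 37 C, and ONE-Glo luminescence is read.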
# [5] = qHTS assay to identify small molecule agonists of the AP-1 signaling pathway (AID 1159526; calls by dose curve)
# [6] = biological target: Retinoic acid receptor RXR-alpha (Homo sapiens) (UniProt P19793); test: qHTS assay to identify small molecule agonists of the RXR signaling pathway (AID 1159527; calls by dose curve; note: nearly all actives have a fitted effect of over 35% in size)
# Procedure, shortened: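 Fluorescence ratio readout (460 vs 530 nm) from GeneBLAzer RXR-alpha HEK 293T cells after 16 hr compound treatment; cells seeded 5 hr beforehand in low-serum, charcoal-stripped medium.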
# [7] = qHTS assay to identify small molecule agonists of the RXR signaling pathway - cell viability counter screen (AID 1159529); note: nearly all actives have a fitted effect of over 50% in size; note: potency is the fitted concentration of half-maximal effect;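 for activity change, negative = cytotoxicity: HEK 293T cells carrying an RXR-alpha UAS beta-lactamase reporter; series mostly up to about 77 µM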
# Procedure, shortened: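 Viability read-out for the RXR-alpha agonist qHTS: luminescent CellTiter-Glo signal after 30 min at RT. HEK 293T bla reporter cells, 2% charcoal-stripped FBS, 16 hr compound incubation; tetraoctyl ammonium bromide as cytotoxic control.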
# [8] = qHTS assay to identify small molecule antagonists of the retinoid acid receptor (RAR) signaling pathway - cell viability counter screen (AID 1159551); note: nearly all actives have a fitted effect of over 35% in size
# Procedure, shortened: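 Measured by luminescent ATP detection, viability reflects C3RL4 cells treated 6 h at 37 C with test chemicals in the presence of 1 uM (final) retinol.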
# [9] = qHTS assay to identify small molecule antagonists of the estrogen related receptor (ERR) signaling pathway from Tox21 library - cell viability counter screen (AID 1224834); note: nearly all actives have a fitted effect of over 30% in size; note: potency is the fitted concentration of half-maximal effect
# Procedure, shortened: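 Seeded ERR cells were rested 6 h at 37 C/5% CO2 before compounds, positive and negative controls or DMSO were added. Incubation continued for 17.5 h, and viability was then quantified by CellTiter-Fluor fluorescence.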
# [10] = qHTS assay to identify small molecule agonists of the AP-1 signaling pathway - cell viability counter screen (AID 1159525; calls by dose curve; note: nearly all actives have a fitted effect of over 55% in size; note: potency is the fitted concentration of half-maximal effect)
# Procedure, shortened: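 Same-well cytotoxicity counter screen of the Tox21 10K library in ME-180 cells. The readout is ATP-dependent luminescence after 5 h compound treatment. Data are normalised to DMSO and tetra n-octyl ammonium bromide controls.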
# [11] = qHTS assay to identify small molecule antagonists of the retinoic acid receptor (RAR) signaling pathway (AID 1159552; note: nearly all actives have a fitted effect of over 50% in size; note: potency is the fitted concentration of half-maximal effect)
# Procedure, shortened: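 Using a RARE-driven luciferase construct in C3RL4 cells, retinol at 1 uM final provided the agonist stimulus while compounds were co-applied. After 6 hours at 37 C, luminescence was recorded to flag inhibitors of retinol signaling.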
# [12] = qHTS assay to identify small molecule antagonists of the estrogen related receptor (ERR) signaling pathway - cell viability counter screen (AID 1224818); note: series mostly up to about 46 µM
# Procedure, shortened: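 Compounds dissolved in DMSO were applied to ERR cells seeded at 2,000 per well 6 h earlier. Cell viability followed 17.5 h later via 30-min CellTiter-Fluor fluorescence.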
# [13] = qHTS assay to identify small molecule antagonists of the estrogen related receptor (ERR) signaling pathway (AID 1224819)
# Procedure, shortened: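 Compounds dissolved in DMSO were pin-transferred onto ERR cells that had been plated 6 h earlier, and cells were then incubated 18 h at 37 C; signal was luciferase luminescence via One-Glo.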
# [14] = qHTS assay to identify small molecule agonists of the estrogen related receptor (ERR) signaling pathway (AID 1224820)
# Procedure, shortened: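 After 6 h plating (2,000 cells/well) and 18 h compound treatment at 37 C, ERR cells were lysed with One-Glo and luminescence read after 30 min at room temperature.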
# [15] = test system: estrogen-related receptor alpha (ERRalpha) with PGC-1alpha coactivator, human; test: qHTS assay to identify small molecule antagonists of the estrogen related receptor signaling pathway with the pleiotropic PPARgamma coactivator (PGC) (AID 1224821; calls by dose curve)
# Procedure, shortened: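 Luminescence from One-Glo luciferase reagent (30 min, room temperature) measured after 18 h compound treatment at 37 °C. Cells carry the PGC/ERR reporter and were seeded 6 h prior to dosing.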
# [16] = qHTS assay to identify small molecule antagonists of the estrogen related receptor signaling pathway with the pleiotropic PPARgamma coactivator (PGC) cell viability counter screen (AID 1224822; note: series mostly up to about 46 µM)
# Procedure, shortened: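 Counter screen for cell viability: PGC/ERR cells, 6 h pre-incubation after plating, 17.5 h compound exposure at 37 C, fluorescence from CellTiter-Fluor after 30 min.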
# [17] = qHTS assay to identify small molecule agonists of the estrogen related receptor signaling pathway with the pleiotropic PPARgamma coactivator (PGC) (AID 1224823)
# Procedure, shortened: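 Luminescence from One-Glo reagent (30 min, room temperature) was read after 18 h compound treatment at 37 C of PGC/ERR cells plated 6 h beforehand; compounds delivered in DMSO by pin tool.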
# [18] = qHTS assay to identify small molecule agonists of the retinoic acid receptor (RAR) signaling pathway (AID 1159553)
# Procedure, shortened: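 6 hr compound exposure (DMSO vehicle) of overnight-plated C3RL4 RARE-luc cells at 37 C; luminescence quantified after 30 min RT with luciferase reagent.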
# Chain of Retinoic acid receptor RXR-alpha (Homo sapiens) (P19793 whole entry, looked up): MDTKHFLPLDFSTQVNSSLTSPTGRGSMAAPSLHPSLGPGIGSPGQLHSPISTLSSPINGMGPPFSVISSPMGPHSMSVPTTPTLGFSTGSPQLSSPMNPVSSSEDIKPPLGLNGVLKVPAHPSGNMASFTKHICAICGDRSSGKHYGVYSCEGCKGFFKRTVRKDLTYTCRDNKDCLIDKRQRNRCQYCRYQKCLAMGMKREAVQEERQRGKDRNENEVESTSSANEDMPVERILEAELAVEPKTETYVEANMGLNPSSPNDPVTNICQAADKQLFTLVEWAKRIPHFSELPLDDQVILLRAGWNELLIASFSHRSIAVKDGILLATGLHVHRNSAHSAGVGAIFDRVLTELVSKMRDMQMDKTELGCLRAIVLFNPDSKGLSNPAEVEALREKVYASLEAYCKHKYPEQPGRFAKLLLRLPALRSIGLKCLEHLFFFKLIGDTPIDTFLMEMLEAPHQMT
smiles,measurement,setting,value
COC(=O)c1cc(Cl)ccc1OC,Potency,[1],inactive
same,Potency,[2],inactive
same,Potency,[3],inactive
same,Potency,[4],inactive
same,Potency,[5],inactive
same,Potency,[6],inactive
same,Potency,[7],inactive
same,Potency,[8],inactive
same,Potency,[9],inactive
CCCC(=O)OC[C@@H](OC(=O)CCC)[C@@H](OC(=O)CCC)[C@H](Cn1c2nc(=O)[nH]c(=O)c-2nc2cc(C)c(C)cc21)OC(=O)CCC,Potency,[1],inactive
same,Potency,[2],inactive
same,Potency,[3],inactive
same,Potency,[10],inactive
same,Potency,[7],inactive
same,Potency,[8],inactive
same,Potency,[11],inactive
C/C(=C(/OCCOc1ccc(Cl)cc1)c1ccc(Cl)cc1Cl)n1ccnc1,Potency,[1],inactive
same,Potency,[2],inactive
same,Potency,[3],inactive
same,Potency,[6],inactive
same,Potency,[8],inactive
same,Potency,[11],inactive
same,Potency,[9],inactive
CCCCCCCCS(=O)C(C)Cc1ccc2c(c1)OCO2 (stereo not drawn),Potency,[1],44.5 µM (active)
same,Potency,[2],inactive
same,Potency,[3],inactive
same,Potency,[4],inactive
same,Potency,[8],inactive
O=Cc1cc(O)ccc1Br,Potency,[1],inactive
same,Potency,[2],inactive
same,Potency,[4],inactive
same,Potency,[10],inactive
same,Potency,[5],inactive
same,Potency,[7],inactive
same,Potency,[8],inactive
same,Potency,[11],inactive
same,Potency,[9],inactive
CCCCC(CC)COC(=O)c1ccccc1C(=O)O (stereo not drawn),Potency,[2],inactive
same,Potency,[3],inactive
same,Potency,[10],inactive
same,Potency,[7],inactive
same,Potency,[8],inactive
same,Potency,[12],inactive
same,Potency,[13],inactive
same,outcome,[14],inactive
same,Potency,[15],inactive
same,Potency,[16],inactive
same,outcome,[17],inactive
same,Potency,[9],inactive
C[C@H](CCC(=O)O)[C@H]1CC[C@H]2[C@@H]3CC[C@@H]4C[C@H](O)CC[C@]4(C)[C@H]3CC[C@]12C,Potency,[1],inactive
same,Potency,[2],49 µM (active)
same,Potency,[3],60.9 µM (active) and inactive
same,Potency,[4],inactive
same,Potency,[7],38.7 µM (active)
same,Potency,[9],inactive
CN(C)C(=O)C1(N2CCCCC2)CCN(CC[C@@]2(c3ccc(Cl)c(Cl)c3)CN(C(=O)c3ccccc3)CCO2)CC1,Potency,[1],22.9 µM (active)
same,Potency,[2],51.3 µM (active)
same,Potency,[3],50.9 µM (active)
same,Potency,[4],32.1 µM (active)
same,Potency,[7],16.2 µM (active)
same,Potency,[11],28.6 µM (active)
same,Potency,[9],50.9 µM (active)
Cc1ccc(O)c2ncccc12,Potency,[2],6.01 µM (active)
same,Potency,[3],21.1 µM (active)
same,Potency,[4],15 µM (active)
same,Potency,[10],16.9 µM (active)
same,Potency,[8],inactive
same,Potency,[11],inactive
same,Potency,[9],16.8 µM (active)
O=C(OC[C@H]1O[C@@H](OC(=O)c2cc(O)c(O)c(OC(=O)c3cc(O)c(O)c(O)c3)c2)[C@H](OC(=O)c2cc(O)c(O)c(OC(=O)c3cc(O)c(O)c(O)c3)c2)[C@@H](OC(=O)c2cc(O)c(O)c(OC(=O)c3cc(O)c(O)c(O)c3)c2)[C@@H]1OC(=O)c1cc(O)c(O)c(OC(=O)c2cc(O)c(O)c(O)c2)c1)c1cc(O)c(O)c(OC(=O)c2cc(O)c(O)c(O)c2)c1,Potency,[2],inactive
same,"activity, negative = cytotoxicity",[3],-4.77% [at 19 µM] (inactive)
same,"viability change, negative = cytotoxic",[10],1.96% [at 15.8 µM] (inactive)
same,"activity change, negative = cytotoxicity",[7],11.4% [at 15.8 µM] (inactive)
same,"activity change, negative = cytotoxicity",[8],-3.41% [at 19 µM] (inactive)
same,"activity, negative = inhibition",[11],22.4% [at 19 µM] (inactive)
same,Potency,[18],inactive
On1ccccc1=S,Potency,[1],inactive
same,Potency,[2],0.385 µM (active)
same,Potency,[3],5.39 µM (active)
same,Potency,[4],0.303 µM (active)
same,Potency,[10],21.7 µM (active)
same,Potency,[7],2.43 µM (active)
same,Potency,[9],1.71 µM (active)
